From PubChem BioAssay (Tox21)
Records with an inconclusive call do not appear. A number with no mark means an inactive call. Calls of active or inactive are those of the source. The call rests on the fitted dose curve; in most records, active means well fitted curve in the direction sought with a large enough effect in the repeat runs; inconclusive means weak or mixed curves; inactive means no such curve, though single readings can be large; an effect the other way counts as inactive or inconclusive.

Tests used:
[1] = target: Cytochrome P450 2C9 (Homo sapiens) (UniProt P11712); test: Cytochrome P450 Family 2 Subfamily C Member 9 (CYP2C9) small molecule antagonists: luciferase reporter qHTS assay (AID 1671198); on activity change, negative = inhibition: series mostly up to about 120 µM; on the % scale 0 is the no-effect control and ±100 the full control effect
Sequence of Cytochrome P450 2C9 (Homo sapiens) (P11712 whole entry, looked up): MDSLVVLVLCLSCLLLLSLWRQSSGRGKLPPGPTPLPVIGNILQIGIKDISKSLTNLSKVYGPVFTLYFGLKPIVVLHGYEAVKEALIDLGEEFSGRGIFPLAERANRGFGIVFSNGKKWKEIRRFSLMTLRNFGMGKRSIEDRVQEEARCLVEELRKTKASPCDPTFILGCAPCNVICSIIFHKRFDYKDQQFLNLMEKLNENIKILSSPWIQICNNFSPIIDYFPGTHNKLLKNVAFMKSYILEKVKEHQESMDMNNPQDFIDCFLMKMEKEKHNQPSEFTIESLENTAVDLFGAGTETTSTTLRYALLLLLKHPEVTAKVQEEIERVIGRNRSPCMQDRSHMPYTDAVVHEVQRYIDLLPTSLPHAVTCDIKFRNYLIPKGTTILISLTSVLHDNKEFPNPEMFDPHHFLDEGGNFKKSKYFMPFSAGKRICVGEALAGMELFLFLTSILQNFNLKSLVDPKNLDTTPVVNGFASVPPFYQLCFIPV
Outline: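 P450-Glo proluciferin substrate with CYP2C9 enzyme; 10 min RT preincubation, then NADPH regeneration 1 h at 37C; luciferin detection reagent 20 min RT, luminescence in relative luminescence units.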

[2] = target: Cytochrome P450 1A2 (Homo sapiens) (UniProt P05177); test: Cytochrome P450 Family 1 Subfamily A Member 2 (CYP1A2) small molecule antagonists: luciferase reporter qHTS assay (AID 1671199); on activity change, negative = inhibition: series mostly up to about 120 µM; on the % scale 0 is the no-effect control and ±100 the full control effect
Sequence of Cytochrome P450 1A2 (Homo sapiens) (P05177 whole entry, looked up): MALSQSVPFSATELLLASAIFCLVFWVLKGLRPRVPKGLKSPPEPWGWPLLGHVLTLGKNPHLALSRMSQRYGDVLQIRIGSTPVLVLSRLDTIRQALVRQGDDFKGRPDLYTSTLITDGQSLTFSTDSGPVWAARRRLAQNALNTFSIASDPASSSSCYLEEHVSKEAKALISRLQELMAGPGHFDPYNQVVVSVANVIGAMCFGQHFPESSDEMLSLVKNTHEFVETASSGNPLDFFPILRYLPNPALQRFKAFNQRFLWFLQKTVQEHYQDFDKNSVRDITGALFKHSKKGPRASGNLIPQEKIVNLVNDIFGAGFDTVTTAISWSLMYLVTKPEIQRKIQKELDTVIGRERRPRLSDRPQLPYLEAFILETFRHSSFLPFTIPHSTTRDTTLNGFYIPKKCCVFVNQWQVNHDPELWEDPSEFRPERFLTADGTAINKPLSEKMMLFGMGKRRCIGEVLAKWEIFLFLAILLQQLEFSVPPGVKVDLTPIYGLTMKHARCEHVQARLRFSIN
Outline: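 P450-Glo CYP1A2, 1536-well qHTS: enzyme/proluciferin substrate + cpd (DMSO), 10 min RT; NADPH regen, 1 h RT; detection reagent, 20 min; luminescence, RLU.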

[3] = target: Voltage-gated inwardly rectifying potassium channel KCNH2 (Homo sapiens) (UniProt Q12809); test: Human Ether-a-go-go-Related Gene (hERG) channel small molecule antagonists: fluorescence cell-based qHTS assay (AID 1671200);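 on activity change, negative = inhibition: hERG-expressing U2OS cells given a thallium stimulus after FluxOR II dye loading; series mostly up to about 77 µM; on the % scale 0 is the no-effect control and ±100 the full control effect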
Sequence of Voltage-gated inwardly rectifying potassium channel KCNH2 (Homo sapiens) (Q12809 whole entry, looked up): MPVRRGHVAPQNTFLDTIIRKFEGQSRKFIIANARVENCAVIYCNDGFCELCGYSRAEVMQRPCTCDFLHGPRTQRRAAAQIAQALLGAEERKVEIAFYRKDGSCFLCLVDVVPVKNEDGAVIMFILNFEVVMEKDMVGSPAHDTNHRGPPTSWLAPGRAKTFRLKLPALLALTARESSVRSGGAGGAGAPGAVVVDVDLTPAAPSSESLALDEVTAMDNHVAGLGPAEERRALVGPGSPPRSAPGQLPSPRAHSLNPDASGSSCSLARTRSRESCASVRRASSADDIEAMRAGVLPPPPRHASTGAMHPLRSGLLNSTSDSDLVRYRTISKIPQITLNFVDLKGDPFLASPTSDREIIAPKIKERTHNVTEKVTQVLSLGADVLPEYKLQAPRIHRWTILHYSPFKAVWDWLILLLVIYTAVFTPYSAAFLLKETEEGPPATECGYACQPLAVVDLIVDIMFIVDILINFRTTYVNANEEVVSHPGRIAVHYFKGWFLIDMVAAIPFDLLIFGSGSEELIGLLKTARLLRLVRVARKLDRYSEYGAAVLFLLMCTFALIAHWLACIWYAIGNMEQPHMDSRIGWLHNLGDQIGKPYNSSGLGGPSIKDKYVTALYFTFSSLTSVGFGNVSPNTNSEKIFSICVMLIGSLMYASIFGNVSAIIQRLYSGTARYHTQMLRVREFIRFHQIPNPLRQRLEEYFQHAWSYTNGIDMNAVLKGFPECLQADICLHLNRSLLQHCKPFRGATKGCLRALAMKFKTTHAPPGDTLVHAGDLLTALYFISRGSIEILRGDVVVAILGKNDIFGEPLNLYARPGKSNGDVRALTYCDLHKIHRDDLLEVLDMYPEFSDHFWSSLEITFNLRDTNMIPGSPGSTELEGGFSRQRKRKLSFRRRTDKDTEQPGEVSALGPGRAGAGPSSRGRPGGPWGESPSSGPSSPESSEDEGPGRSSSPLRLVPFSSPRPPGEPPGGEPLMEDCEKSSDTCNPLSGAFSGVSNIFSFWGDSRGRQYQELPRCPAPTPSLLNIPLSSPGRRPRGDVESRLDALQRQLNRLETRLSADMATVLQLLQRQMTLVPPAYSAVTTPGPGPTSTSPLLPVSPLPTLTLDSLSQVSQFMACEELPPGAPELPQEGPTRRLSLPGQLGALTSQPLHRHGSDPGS
Outline: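 First, 1000 cells per well are seeded and cultured overnight at 37 C. Next, FluxOR II dye is loaded for 1 h at room temperature, protected from light. After 10 more minutes, stimulus is added and fluorescence is read.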

[4] = target: Cytochrome P450 3A4 (Homo sapiens) (UniProt P08684); test: Cytochrome P450 Family 3 Subfamily A Member 4 (CYP3A4) small molecule antagonists: luciferase reporter qHTS assay (AID 1671201)
Sequence of Cytochrome P450 3A4 (Homo sapiens) (P08684 whole entry, looked up): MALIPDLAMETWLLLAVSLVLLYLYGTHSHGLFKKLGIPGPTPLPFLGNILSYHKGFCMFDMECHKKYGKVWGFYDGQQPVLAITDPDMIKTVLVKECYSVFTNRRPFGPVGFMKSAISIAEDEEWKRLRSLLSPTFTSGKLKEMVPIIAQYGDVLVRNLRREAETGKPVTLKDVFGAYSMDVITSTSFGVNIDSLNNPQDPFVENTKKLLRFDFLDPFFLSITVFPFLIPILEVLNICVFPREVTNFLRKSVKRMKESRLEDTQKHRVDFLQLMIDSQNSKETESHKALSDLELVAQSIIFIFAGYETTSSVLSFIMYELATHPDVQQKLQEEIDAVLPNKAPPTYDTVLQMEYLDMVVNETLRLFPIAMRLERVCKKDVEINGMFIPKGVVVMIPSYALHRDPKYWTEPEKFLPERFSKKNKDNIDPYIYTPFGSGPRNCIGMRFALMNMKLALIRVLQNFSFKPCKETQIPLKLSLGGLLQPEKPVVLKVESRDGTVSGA
Outline: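 Enzyme and proluciferin substrate are mixed with test chemicals for 10 min, then NADPH regeneration system drives turnover for 1 h at room temperature. A detection reagent halts the reaction; luminescence after 20 min gives relative activity.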
Further: nearly all actives have a fitted effect of over 50% in size.
Potency means the concentration at half of the fitted maximal effect.

Row | SMILES | Potency [1] | Potency [2] | Potency [3] | Potency [4] | activity change, negative = inhibition [3]
1 | CCCCN(CCCC)c1ccc(C(=O)c2ccccc2C(=O)O)c(O)c1 | 6.39 µM (active) | 63.9 µM (active) |  |  | 
2 | CCCCCCCCCCCCCCCC[N+](C)(C)CCN(Cc1ccc(OC)cc1)c1ncccn1 | 30.9 µM (active) | inactive | 0.338 µM (active) |  | 
3 | CCCCN1C(=O)[C@@H]([C@H](O)C2CCCCC2)NC(=O)C12CCN(Cc1ccc(Oc3ccc(C(=O)O)cc3)cc1)CC2 | inactive | inactive | 19.5 µM (active) | 17.8 µM (active) | 
4 | CC1=NC(C)OC1C (stereo unspecified) | inactive |  |  | 63.3 µM (active) | 
5 | COc1cccc2c1C(=O)c1c(O)c3c(c(O)c1C2=O)C[C@@](O)(C(=O)CO)C[C@@H]3O[C@H]1C[C@H](N)[C@H](O[C@@H]2CCCCO2)[C@H](C)O1 | 15.5 µM (active) | inactive | inactive |  | 
6 | CC(NN)c1ccccc1 (stereo unspecified) |  | inactive |  |  | -1.06% [at 15.8 µM]
